Laboratory results reported in the supplement of paper PMC10849652.
Of roughly 7,900 targets only a part is listed; those with a hit were picked by preference. About 0.6% of all pairs of compound and target were hits. A number with no mark means an inactive call.

What was measured:
Test in all cases: log2 fold change, soluble protein after heating vs DMSO (PISA); higher = thermal stabilisation; K562 cells, 10 uM, 30 min; active = over 0.2 and 3.5 SD of the protein, either way, in both replicates (recomputed)
[1] = compound: C1=CC=C(C=C1)[C@H](COC2=CC3=C(C=C2)NC(=O)N3)NC(=O)C4=CC=CN(C4=O)CC5=CC(=C(C=C5)F)F
How it was run: (§1)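 Soluble protein was defined as the supernatant after 21,000xg for 90 min. It came from K562 cells at 2×10^6 cells/mL given 10 μM compound for 30 min, heated in aliquots for 3 min across 48°C-58°C, pooled, and extracted in PBS with 0.5% NP-40 at 4°C, and was quantified by TMTpro 16plex LC-MS/MS with equalised channel sums. Thermal stability against control samples, from duplicates, is reported as log2 fold change.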

[2] = compound: CC1=C(SC2=C1C(=N[C@H](C3=NN=C(N32)C)CC(=O)N)C4=CC=C(C=C4)Cl)C
How it was run: as §1

[3] = compound: CC1=C2C(=CC=C1)N=C(N(C2=O)C3=CC=CC=C3C)CN4C=NC5=C(N=CN=C54)N
How it was run: as §1

[4] = compound: Cc1sc2c(c1C)C(c1ccc(Cl)cc1)=N[C@@H](CC(=O)OC(C)(C)C)c1nnc(C)n1-2
How it was run: as §1

[5] = compound: c1ccc([C@@H]2C[C@H]2NC2CCNCC2)cc1
How it was run: as §1

Chain of UniProt P15559 (P15559 whole entry, looked up): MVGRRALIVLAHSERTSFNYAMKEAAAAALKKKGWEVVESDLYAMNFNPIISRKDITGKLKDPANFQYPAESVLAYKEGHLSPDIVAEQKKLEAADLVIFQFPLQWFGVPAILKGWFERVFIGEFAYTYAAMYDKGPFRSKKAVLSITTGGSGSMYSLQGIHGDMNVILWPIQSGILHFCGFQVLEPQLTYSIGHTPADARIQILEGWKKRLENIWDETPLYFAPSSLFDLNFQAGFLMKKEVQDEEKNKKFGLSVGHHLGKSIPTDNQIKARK
Chain of UniProt O00567 (O00567 whole entry, looked up): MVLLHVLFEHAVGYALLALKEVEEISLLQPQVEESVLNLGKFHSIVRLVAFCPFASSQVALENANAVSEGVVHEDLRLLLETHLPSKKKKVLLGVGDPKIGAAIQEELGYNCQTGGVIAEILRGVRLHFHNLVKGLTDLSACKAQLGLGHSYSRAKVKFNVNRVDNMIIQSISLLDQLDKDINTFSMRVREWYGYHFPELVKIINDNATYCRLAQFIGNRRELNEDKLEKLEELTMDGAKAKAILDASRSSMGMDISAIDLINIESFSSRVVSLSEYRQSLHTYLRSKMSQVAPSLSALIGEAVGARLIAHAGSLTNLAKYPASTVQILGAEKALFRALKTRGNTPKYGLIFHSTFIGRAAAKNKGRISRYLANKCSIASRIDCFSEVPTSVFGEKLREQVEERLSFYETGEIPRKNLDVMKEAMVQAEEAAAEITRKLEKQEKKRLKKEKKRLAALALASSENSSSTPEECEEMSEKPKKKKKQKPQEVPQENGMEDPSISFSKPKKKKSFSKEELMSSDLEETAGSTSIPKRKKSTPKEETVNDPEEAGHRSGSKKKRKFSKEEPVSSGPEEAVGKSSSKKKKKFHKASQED
Chain of UniProt O00566 (O00566 whole entry, looked up): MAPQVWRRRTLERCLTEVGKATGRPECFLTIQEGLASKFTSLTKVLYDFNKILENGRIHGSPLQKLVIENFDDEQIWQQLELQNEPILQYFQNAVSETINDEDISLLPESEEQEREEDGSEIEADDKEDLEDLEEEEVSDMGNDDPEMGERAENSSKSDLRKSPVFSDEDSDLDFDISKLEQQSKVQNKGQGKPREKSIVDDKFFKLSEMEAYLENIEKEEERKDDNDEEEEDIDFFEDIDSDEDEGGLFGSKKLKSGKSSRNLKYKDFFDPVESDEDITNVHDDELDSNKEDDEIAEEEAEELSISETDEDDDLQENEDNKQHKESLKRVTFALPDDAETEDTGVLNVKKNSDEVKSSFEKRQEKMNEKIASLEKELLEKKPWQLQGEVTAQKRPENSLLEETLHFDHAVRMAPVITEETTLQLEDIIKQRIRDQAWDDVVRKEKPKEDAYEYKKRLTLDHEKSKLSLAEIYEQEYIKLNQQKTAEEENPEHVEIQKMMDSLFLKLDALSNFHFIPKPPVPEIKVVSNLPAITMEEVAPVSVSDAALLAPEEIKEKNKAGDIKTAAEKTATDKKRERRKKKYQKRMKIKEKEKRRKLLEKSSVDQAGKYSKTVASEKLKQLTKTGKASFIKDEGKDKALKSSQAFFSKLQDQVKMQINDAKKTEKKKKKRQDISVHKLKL
Chain of UniProt Q15102 (Q15102 whole entry, looked up): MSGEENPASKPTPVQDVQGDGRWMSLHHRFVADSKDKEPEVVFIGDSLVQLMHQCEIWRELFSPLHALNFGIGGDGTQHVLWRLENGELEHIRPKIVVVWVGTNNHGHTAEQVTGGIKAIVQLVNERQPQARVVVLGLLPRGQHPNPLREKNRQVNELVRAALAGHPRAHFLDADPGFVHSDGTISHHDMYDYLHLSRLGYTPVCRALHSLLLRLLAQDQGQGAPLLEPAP
Chain of UniProt Q9UH92 (Q9UH92 whole entry, looked up): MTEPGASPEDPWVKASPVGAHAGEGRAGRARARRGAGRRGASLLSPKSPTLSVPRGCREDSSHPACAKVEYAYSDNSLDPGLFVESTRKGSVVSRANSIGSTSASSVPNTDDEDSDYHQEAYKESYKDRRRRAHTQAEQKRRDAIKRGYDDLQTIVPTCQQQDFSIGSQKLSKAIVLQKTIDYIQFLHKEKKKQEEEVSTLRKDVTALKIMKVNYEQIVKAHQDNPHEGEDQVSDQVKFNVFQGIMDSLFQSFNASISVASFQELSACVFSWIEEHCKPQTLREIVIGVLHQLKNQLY
Chain of UniProt P40692 (P40692 whole entry, looked up): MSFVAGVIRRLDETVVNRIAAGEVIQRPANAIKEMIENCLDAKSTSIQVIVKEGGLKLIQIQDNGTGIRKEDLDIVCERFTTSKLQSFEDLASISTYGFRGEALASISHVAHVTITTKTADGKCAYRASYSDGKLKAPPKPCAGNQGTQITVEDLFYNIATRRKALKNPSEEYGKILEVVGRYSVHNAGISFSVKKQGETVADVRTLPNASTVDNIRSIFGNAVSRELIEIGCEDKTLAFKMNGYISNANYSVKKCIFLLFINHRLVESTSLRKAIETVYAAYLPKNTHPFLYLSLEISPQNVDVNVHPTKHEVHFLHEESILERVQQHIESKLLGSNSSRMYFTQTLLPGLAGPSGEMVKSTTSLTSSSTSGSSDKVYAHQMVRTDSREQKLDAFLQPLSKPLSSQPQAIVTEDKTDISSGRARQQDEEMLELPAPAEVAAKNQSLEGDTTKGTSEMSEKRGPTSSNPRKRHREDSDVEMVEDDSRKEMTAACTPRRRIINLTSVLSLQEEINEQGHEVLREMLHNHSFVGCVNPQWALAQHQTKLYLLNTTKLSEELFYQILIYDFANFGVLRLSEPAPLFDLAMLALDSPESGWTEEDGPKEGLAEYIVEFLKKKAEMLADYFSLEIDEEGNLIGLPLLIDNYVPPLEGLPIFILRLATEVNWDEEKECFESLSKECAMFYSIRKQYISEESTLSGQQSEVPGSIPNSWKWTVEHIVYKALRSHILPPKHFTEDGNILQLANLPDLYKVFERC
Chain of UniProt Q13423 (Q13423 whole entry, looked up): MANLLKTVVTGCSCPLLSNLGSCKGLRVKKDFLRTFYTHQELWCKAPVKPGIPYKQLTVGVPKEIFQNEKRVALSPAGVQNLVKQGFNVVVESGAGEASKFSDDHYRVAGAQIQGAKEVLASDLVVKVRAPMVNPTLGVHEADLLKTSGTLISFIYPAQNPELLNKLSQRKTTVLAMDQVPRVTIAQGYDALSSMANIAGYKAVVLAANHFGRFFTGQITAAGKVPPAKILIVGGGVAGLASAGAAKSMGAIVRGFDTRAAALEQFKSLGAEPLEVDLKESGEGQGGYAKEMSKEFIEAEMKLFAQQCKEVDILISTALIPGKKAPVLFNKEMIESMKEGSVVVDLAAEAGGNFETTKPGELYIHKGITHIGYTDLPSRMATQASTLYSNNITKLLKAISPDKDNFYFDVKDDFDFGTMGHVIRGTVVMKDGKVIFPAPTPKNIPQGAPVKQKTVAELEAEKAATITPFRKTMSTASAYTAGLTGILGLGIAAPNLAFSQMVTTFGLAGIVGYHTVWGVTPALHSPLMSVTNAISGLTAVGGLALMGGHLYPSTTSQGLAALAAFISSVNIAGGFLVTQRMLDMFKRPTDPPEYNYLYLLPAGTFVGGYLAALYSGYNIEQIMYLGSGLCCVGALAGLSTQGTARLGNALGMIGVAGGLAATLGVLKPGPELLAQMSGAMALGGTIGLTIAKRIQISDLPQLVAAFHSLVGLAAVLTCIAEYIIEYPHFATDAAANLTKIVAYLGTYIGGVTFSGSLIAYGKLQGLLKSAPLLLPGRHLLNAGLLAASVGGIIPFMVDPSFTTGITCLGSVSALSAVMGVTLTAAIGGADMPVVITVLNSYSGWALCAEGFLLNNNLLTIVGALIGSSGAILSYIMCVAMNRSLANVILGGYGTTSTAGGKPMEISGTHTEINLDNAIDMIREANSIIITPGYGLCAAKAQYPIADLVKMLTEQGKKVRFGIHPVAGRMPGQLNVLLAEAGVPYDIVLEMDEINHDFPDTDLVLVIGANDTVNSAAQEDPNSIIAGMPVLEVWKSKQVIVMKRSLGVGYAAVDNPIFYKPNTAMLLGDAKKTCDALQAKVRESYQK
Chain of UniProt Q6VY07 (Q6VY07 whole entry, looked up): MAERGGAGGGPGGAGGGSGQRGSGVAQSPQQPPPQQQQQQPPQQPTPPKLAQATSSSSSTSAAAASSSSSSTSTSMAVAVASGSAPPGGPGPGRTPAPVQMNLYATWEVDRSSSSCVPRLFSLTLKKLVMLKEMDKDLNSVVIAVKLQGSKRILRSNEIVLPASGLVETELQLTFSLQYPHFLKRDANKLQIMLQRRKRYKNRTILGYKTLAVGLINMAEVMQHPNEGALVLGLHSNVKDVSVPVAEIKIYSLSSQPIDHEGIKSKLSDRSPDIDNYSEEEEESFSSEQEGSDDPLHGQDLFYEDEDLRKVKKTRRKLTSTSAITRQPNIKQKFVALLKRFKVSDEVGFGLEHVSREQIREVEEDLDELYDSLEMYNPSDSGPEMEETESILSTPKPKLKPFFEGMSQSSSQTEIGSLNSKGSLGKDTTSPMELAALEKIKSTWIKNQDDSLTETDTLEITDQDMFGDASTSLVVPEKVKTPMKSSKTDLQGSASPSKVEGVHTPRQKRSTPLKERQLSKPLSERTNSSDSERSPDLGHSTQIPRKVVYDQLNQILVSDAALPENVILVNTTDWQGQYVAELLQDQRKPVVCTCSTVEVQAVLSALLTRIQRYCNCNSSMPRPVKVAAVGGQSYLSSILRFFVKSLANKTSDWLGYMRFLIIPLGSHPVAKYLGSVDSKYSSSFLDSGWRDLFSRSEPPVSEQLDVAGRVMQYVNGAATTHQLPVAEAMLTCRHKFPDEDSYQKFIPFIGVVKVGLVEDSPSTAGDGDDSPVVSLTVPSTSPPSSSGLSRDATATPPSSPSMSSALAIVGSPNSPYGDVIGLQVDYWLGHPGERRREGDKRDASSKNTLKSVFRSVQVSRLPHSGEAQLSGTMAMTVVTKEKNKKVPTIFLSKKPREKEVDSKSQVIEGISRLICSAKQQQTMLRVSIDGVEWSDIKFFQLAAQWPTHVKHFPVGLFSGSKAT
Chain of UniProt O60361 (O60361 whole entry, looked up): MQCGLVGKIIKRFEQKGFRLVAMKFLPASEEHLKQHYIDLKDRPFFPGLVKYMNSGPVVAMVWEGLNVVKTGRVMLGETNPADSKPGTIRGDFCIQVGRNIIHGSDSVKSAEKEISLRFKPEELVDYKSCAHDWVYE

Target	log2 fold change [1]	log2 fold change [2]	log2 fold change [3]	log2 fold change [4]	log2 fold change [5]
MOV10 (UniProt Q9HCE1)	0.067	-0.095	-0.095	0.145	0.057
OXSM (UniProt Q9NWU1)	0.072	-0.007	0.045	-0.007	0.036
NISCH (UniProt Q9Y2I1)	0.044	-0.02	0.036	0.044	-0.044
MT-ND2 (UniProt P03891)	0.023	0.123	-0.118	-0.03	-0.003
NA isoform 3 (UniProt Q4G0T1)	0.161	-0.017	0.026	0.024	-0.126
MYL12B (UniProt O14950)	0.028	0.054	0.009	-0.025	-0.077
NNT (UniProt Q13423)	-0.014	0.091	0.044	-0.028	0
MT-ATP6 (UniProt P00846)	-0.828 (active)	-0.065	0.076	-0.223	-0.035
NOP56 (UniProt O00567)	0.045	-0.289	-0.281	0.154	0.024
PAFAH1B2 (UniProt P68402)	-0.042	-0.078	0.078	0.004	0.082
NDUFA4 (UniProt O00483)	0	0.005	0.014	-0.031	0.046
NAA38 isoform 2 (UniProt Q9BRA0)	0.038	0.057	-0.013	-0.029	-0.124
NR2C2 isoform 2 (UniProt P49116)	-0.011	0.046	0.059	0.042	0.024
NQO1 (UniProt P15559)	0.07	0.122	0.083	-0.015	-0.072
NDUFB10 (UniProt O96000)	0.048	0.009	0.06	-0.031	0.002
MTHFS (UniProt P49914)	-0.075	0.035	-0.086	-0.023	-0.061
NDUFA6 (UniProt P56556)	-0.017	0.121	0.104	-0.067	-0.039
NUP160 (UniProt Q12769)	-0.013	0.043	0.038	0.014	0.044
PACS1 (UniProt Q6VY07)	-0.02	0.042	0.033	0.002	-0.014
MRPS18B (UniProt Q9Y676)	-0.055	-0.113	-0.041	0.127	-0.078

Target	log2 fold change [1]	log2 fold change [2]	log2 fold change [3]	log2 fold change [4]	log2 fold change [5]
NIPSNAP3B (UniProt Q9BS92)	0.045	-0.031	0.017	-0.021	0.099
MTHFD1, A0A384N5Y3	-0.063	0.138	-0.022	-0.002	-0.113
NOP53 (UniProt Q9NZM5)	0.103	-0.332	-0.415	0.353	0.097
NPEPPS (UniProt P55786)	-0.044	0.064	0.159	-0.003	-0.051
MRPS22 (UniProt P82650)	-0.016	0.05	-0.037	0.087	-0.063
OXR1 (UniProt Q8N573)	-0.021	0.026	0.039	-0.041	-0.069
NASP (UniProt P49321)	-0.009	0.049	0.054	-0.022	0.013
MRPS17 (UniProt Q9Y2R5)	-0.031	-0.044	-0.011	0.06	-0.064
MPHOSPH10 (UniProt O00566)	0.023	-0.279	-0.206	0.094	-0.024
NDUFS4 (UniProt O43181)	0.078	-0.04	-0.096	0.093	0.086
PAFAH1B3 (UniProt Q15102)	-0.076	0.139	0.128	-0.132	-0.096
NCAPD2 (UniProt Q15021)	-0.078	0.04	0.044	0.016	0.007
PAFAH2 (UniProt Q99487)	-0.191	0.016	0.066	-0.117	-0.141
NME2P1 (UniProt O60361)	-0.171	0.079	0.063	0.082	-0.004
NT5DC1 (UniProt Q5TFE4)	-0.036	0.075	0.006	0.021	0.011
NOLC1 isoform 2 (UniProt Q14978)	0	-0.029	0.002	-0.012	0.108
OXSR1 (UniProt O95747)	-0.039	0.048	0.096	-0.003	-0.03
NDUFA7 (UniProt M0R0N0)	-0.091		0.23		
OPHN1 (UniProt O60890)	-0.209	0.033		0.008	0.07
MLX (UniProt Q9UH92)	-0.055	0.032		0.093	-0.011

Target	log2 fold change [1]	log2 fold change [2]	log2 fold change [3]	log2 fold change [4]	log2 fold change [5]
NA, A0A2R8Y3M9	-0.093	-0.069			0.161
MLH1 (UniProt P40692)	0.192	0.007		-0.109	-0.065
NUDT7 (UniProt P0C024)	-0.077			-0.047	
OSBPL2 (UniProt Q9H1P3)		-0.583			-0.09
OSBPL3 (UniProt Q9H4L5)		-0.077	-0.035	0.292	0.14
OXA1L (UniProt Q15070)	0.014	-0.01	0.018	0	0.009
MITD1 (UniProt Q8WV92)	-0.058	0.022	-0.326	0.045	0.06
MITF (UniProt O75030)			-0.059		
MSANTD2 (UniProt Q6P1R3)			0.06	0.028	
MYO19 (UniProt Q96H55)	-0.07	0.016	0.146		0.088
NUDT21 (UniProt O43809)	0.013	0.021	0.011	-0.01	0.001
NOLC1 isoform 3 (UniProt Q14978)		0.007			-0.021
NELFCD (UniProt Q8IXH7)	-0.022	0.155	0.214		0.034
NA, A0A1W2PSA9		-0.046		0.006	0.104
MRPS2 (UniProt Q9Y399)	-0.084	0.147	-0.042	0.079	0.003
MYH11 isoform 2 (UniProt P35749)	0.011	0.024	-0.071	-0.026	-0.036
MOB2 isoform 3 (UniProt Q70IA6)	-0.015	0.129		0.067	-0.096
NFATC2 (UniProt Q13469)	-0.063	0.097	0.077	0.023	0.021
